Results on five compounds are retold here after PubChem BioAssay.

Calls of active or inactive are those of the source.

The test system of assay [1] is PRMT1 (protein arginine N-methyltransferase 1). Kind of assay: PRMT1 binders on small-molecule microarrays, primary screen, biochemical, small-molecule microarray, 635 nm fluorescence (AID 1088).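 Further: binding of Prmt1 protein to compounds spotted on small-molecule microarray slides.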 To be noted: small-molecule microarray binding, higher = more signal.
A short description of assay [2]: yeast growth modulation, basal conditions, primary screen, YJM789 clinical isolate, OD600, 24 h (AID 1089).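 Further: growth of clinical yeast isolate S. cerevisiae YJM 789 seeded 1000 cells per well; test concentration not given here.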 To be noted: S. cerevisiae YJM789 growth, higher = more signal, called active from +8 up or from −8 down.
The nature of assay [3]: fission yeast growth modulation, primary screen, strain 972, OD600, 24 h, no modulator (AID 1090).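 Further: basal condition with compound alone and no growth modifier present; test concentration not given here.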 To be noted: S. pombe 972 growth, higher = more signal, called active from +8 up or from −8 down.
Assay [4] can be described thus: S. cerevisiae growth modulation with rapamycin, primary screen, strain BY4716, OD600, 96 h (AID 1091). Further: test concentration not given here. To be noted: higher = more signal, called active from +8 up or from −8 down.
The target in assay [5] is Torsin-1A-interacting protein 2 (Homo sapiens) (UniProt Q8NFQ8). Kind of assay: LULL1 binders on small-molecule microarray, primary screen, cell lysate, human LULL1 lysate, 635/667 nm fluorescence (AID 1092).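 Further: probe is lysate of COS7 cells overexpressing human LULL1; score merges per-feature 667 nm fluorescence with signal-to-noise.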 To be noted: hLULL1 lysate binding, 635 nm fluorescence, higher = more signal.
Assay [6] can be described thus: E. coli growth modulation, two-sided OD650, primary screen, E. coli filamentation project, strain DRC41, 24 h (AID 1093).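 Further: MC1000 strain lacking acrAB efflux and sulA so SOS filamentation is blocked; test concentration not given here.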 To be noted: OD650, 24 h, higher = more signal, called active from +8 up or from −8 down.
A short description of assay [7]: small-molecule microarray binders of probe aLefty2, primary screen, biochemical, biotinylated probe, 635/667 nm fluorescence (AID 1094).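 Further: score merges spot fluorescence near 667 nm with spot signal-to-noise ratio.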 The note with it: higher = more signal.
For assay [8], the system named is Noggin (protein binding on small-molecule microarray). Kind of assay: Noggin binders on small-molecule microarray, primary screen, biochemical, 635/667 nm fluorescence (AID 1095).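 Further: score merges 667 nm feature fluorescence with signal to noise over triplicate slides.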 To be noted: 635 nm fluorescence, higher = more signal.
Assay [9] has as its target Neurogenic locus notch homolog protein 3 (Homo sapiens) (UniProt Q9UM47). Description: NOTCH3 binders on small-molecule microarray, primary screen, biochemical, 635/667 nm fluorescence (AID 1096). The note with it: NOTCH3 binding, 635 nm fluorescence, higher = more signal.
Assay [10] is described as follows: small-molecule microarray binders of probe aEGFR, primary screen, biochemical, biotinylated probe, 635/667 nm fluorescence (AID 1097).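 Further: probe is a biotinylated anti-EGFR antibody binding compounds printed on slides; score combines fluorescence near 667 nm and signal to noise of each spot.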 The note with it: higher = more signal.
Assay [11] has as its system Plasmodium falciparum Sir2 (PF13_0152, Sir2A). Description: pfSir2 binders on small-molecule microarrays, primary screen, biochemical, small-molecule microarray, 635 nm fluorescence (AID 1098).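 Further: score merges spot fluorescence intensity with its signal-to-noise ratio.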 The note with it: small-molecule microarray binding, fluorescence 635 nm; higher = more signal.
Assay [12] can be described thus: small-molecule microarray binders of probe aDKK1, primary screen, biochemical, biotinylated probe, 635/667 nm fluorescence (AID 1099).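 Further: score merges 667nm spot fluorescence with signal to noise across triplicate slides; reference of the scale not given here.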 To be noted: higher = more signal.
Assay [13] in a line: small-molecule microarray binders of probe aCHRDL2, primary screen, biochemical, biotinylated probe, 635/667 nm fluorescence (AID 1100). The note with it: higher = more signal.
Assay [14] is described as follows: splicing luciferase reporter signal modulators, primary screen, spliceosome inhibition project, cell-based, HEK293, splice +/- reporter (AID 1101).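 Further: HEK293 cells carrying a splicing-competent luciferase reporter gene; test concentration not given here.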 The note with it: luminescence, 24 h, higher = more signal, called active from +8 up or from −8 down. A general note: Reporter assays use an easily measured gene product as a stand-in for the process of interest.
Assay [15] addresses Fibroblast growth factor 10 (Homo sapiens) (UniProt O15520). Description: FGF10 binders on small-molecule microarrays, primary screen, biochemical, small-molecule microarray, 635 nm fluorescence (AID 1102). To be noted: FGF10 binding, fluorescence 635 nm, higher = more signal.
The subject of assay [16] is glycogen synthase kinase-3 (GSK3A per assay name; protocol says GSK3B). Kind of assay: GSK3 binders on small-molecule microarrays, primary screen, biochemical, small-molecule microarray, 635 nm fluorescence, GSK3A (AID 1103). Further: the record names both GSK3A and GSK3B. To be noted: small-molecule microarray binding, fluorescence 635 nm; higher = more signal.
In assay [17] the target is Epidermal growth factor receptor (Homo sapiens) (UniProt P00533). Kind of assay: EGFR binders on small-molecule microarrays, primary screen, biochemical, small-molecule microarray, 635 nm fluorescence (AID 1104).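 Further: score merges 667 nm emission intensity with spot signal to noise over triplicate slides.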 The note with it: EGFR binding, higher = more signal.
Assay [18] has as its target Follistatin-related protein 3 (Homo sapiens) (UniProt O95633). Kind of assay: FSTL3 binders on small-molecule microarrays, primary screen, biochemical, small-molecule microarray, 635 nm fluorescence (AID 1105).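 Further: score merges emission near 667 nm and signal to noise per printed spot across three slides.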 To be noted: FSTL3 binding, higher = more signal.
Assay [19] has as its target Dickkopf-related protein 1 (Homo sapiens) (UniProt O94907). Kind of assay: DKK1 binders on small-molecule microarrays, primary screen, biochemical, small-molecule microarray, 635 nm fluorescence scan (AID 1106).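 Further: score merges emission near 667 nm with signal to noise over three replicate slides.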 The note with it: DKK1 binding, higher = more signal.
Assay [20] concerns Inhibin beta A chain (activin A). Kind of assay: INHBA (activin A) binders on microarrays, primary screen, biochemical, small-molecule microarray, 635 nm fluorescence scan (AID 1107).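 Further: mouse activin A protein probed at 4.33 µg/mL on printed slides; score merges bound-protein fluorescence near 667 nm with spot signal-to-noise.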 The note with it: small-molecule microarray binding, higher = more signal.

Chain of Fibroblast growth factor 10 (Homo sapiens) (O15520 whole entry, looked up): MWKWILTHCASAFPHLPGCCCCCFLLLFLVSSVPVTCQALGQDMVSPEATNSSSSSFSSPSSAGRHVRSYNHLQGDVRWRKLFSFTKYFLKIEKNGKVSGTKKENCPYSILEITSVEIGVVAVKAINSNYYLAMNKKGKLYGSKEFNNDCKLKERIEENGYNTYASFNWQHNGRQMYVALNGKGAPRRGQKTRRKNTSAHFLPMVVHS
Chain of Dickkopf-related protein 1 (Homo sapiens) (O94907 whole entry, looked up): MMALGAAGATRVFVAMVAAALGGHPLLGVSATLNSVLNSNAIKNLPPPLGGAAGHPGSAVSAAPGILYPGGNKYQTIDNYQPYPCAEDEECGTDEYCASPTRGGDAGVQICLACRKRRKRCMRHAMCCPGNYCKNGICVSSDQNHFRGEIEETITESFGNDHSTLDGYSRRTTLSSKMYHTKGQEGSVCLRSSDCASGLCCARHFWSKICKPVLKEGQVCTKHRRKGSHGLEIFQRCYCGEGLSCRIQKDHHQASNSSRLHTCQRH
Chain of Epidermal growth factor receptor (Homo sapiens) (P00533 whole entry, looked up): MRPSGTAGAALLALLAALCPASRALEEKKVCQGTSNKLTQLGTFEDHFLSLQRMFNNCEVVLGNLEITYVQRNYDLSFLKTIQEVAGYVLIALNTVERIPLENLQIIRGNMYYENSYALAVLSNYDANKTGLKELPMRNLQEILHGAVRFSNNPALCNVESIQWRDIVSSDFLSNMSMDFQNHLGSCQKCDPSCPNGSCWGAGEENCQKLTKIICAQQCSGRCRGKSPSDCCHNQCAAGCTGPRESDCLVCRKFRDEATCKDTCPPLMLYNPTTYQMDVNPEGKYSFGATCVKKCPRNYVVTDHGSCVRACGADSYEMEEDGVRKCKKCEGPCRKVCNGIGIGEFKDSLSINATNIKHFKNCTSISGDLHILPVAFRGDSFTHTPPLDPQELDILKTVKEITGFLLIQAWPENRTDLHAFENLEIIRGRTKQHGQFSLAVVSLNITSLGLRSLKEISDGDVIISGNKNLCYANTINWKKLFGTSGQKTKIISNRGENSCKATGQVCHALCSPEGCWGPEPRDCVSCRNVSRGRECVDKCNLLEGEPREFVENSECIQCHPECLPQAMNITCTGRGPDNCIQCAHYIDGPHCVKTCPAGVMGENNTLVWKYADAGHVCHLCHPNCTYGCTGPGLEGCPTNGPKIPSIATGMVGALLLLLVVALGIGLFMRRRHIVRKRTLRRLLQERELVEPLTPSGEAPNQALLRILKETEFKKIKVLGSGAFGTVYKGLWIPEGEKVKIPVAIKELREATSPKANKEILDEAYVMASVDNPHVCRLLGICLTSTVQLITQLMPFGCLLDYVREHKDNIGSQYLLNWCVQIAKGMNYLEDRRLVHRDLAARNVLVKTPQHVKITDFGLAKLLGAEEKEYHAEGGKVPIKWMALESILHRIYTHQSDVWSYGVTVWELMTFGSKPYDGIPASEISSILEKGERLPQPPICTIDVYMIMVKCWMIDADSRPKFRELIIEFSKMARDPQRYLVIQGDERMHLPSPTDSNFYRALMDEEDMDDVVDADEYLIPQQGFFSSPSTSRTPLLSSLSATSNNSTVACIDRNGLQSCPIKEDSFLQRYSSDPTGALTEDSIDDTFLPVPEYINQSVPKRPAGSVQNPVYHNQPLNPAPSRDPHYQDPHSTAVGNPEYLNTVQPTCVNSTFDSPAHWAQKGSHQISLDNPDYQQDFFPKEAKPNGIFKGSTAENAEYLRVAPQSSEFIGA
Chain of Torsin-1A-interacting protein 2 (Homo sapiens) (Q8NFQ8 whole entry, looked up): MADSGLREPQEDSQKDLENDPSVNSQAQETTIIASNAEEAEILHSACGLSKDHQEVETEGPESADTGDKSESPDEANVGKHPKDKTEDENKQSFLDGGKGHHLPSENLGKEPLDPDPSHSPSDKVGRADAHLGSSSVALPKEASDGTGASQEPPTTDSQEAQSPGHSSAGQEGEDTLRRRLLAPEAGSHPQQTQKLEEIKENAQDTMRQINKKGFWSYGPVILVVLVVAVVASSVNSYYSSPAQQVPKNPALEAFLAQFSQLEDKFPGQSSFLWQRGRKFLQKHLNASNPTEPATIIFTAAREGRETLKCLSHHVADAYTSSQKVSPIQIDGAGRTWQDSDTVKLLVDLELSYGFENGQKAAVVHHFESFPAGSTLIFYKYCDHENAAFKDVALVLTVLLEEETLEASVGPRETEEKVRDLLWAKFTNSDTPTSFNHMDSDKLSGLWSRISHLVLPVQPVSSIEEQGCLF
Chain of Follistatin-related protein 3 (Homo sapiens) (O95633 whole entry, looked up): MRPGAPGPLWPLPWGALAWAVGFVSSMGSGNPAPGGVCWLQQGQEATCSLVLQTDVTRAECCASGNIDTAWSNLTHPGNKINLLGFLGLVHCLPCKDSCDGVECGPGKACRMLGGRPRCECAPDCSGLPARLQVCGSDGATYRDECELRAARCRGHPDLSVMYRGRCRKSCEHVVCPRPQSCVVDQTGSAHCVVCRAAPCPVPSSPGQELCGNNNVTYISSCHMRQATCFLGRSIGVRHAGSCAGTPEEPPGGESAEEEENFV
Chain of Neurogenic locus notch homolog protein 3 (Homo sapiens) (Q9UM47 whole entry, looked up): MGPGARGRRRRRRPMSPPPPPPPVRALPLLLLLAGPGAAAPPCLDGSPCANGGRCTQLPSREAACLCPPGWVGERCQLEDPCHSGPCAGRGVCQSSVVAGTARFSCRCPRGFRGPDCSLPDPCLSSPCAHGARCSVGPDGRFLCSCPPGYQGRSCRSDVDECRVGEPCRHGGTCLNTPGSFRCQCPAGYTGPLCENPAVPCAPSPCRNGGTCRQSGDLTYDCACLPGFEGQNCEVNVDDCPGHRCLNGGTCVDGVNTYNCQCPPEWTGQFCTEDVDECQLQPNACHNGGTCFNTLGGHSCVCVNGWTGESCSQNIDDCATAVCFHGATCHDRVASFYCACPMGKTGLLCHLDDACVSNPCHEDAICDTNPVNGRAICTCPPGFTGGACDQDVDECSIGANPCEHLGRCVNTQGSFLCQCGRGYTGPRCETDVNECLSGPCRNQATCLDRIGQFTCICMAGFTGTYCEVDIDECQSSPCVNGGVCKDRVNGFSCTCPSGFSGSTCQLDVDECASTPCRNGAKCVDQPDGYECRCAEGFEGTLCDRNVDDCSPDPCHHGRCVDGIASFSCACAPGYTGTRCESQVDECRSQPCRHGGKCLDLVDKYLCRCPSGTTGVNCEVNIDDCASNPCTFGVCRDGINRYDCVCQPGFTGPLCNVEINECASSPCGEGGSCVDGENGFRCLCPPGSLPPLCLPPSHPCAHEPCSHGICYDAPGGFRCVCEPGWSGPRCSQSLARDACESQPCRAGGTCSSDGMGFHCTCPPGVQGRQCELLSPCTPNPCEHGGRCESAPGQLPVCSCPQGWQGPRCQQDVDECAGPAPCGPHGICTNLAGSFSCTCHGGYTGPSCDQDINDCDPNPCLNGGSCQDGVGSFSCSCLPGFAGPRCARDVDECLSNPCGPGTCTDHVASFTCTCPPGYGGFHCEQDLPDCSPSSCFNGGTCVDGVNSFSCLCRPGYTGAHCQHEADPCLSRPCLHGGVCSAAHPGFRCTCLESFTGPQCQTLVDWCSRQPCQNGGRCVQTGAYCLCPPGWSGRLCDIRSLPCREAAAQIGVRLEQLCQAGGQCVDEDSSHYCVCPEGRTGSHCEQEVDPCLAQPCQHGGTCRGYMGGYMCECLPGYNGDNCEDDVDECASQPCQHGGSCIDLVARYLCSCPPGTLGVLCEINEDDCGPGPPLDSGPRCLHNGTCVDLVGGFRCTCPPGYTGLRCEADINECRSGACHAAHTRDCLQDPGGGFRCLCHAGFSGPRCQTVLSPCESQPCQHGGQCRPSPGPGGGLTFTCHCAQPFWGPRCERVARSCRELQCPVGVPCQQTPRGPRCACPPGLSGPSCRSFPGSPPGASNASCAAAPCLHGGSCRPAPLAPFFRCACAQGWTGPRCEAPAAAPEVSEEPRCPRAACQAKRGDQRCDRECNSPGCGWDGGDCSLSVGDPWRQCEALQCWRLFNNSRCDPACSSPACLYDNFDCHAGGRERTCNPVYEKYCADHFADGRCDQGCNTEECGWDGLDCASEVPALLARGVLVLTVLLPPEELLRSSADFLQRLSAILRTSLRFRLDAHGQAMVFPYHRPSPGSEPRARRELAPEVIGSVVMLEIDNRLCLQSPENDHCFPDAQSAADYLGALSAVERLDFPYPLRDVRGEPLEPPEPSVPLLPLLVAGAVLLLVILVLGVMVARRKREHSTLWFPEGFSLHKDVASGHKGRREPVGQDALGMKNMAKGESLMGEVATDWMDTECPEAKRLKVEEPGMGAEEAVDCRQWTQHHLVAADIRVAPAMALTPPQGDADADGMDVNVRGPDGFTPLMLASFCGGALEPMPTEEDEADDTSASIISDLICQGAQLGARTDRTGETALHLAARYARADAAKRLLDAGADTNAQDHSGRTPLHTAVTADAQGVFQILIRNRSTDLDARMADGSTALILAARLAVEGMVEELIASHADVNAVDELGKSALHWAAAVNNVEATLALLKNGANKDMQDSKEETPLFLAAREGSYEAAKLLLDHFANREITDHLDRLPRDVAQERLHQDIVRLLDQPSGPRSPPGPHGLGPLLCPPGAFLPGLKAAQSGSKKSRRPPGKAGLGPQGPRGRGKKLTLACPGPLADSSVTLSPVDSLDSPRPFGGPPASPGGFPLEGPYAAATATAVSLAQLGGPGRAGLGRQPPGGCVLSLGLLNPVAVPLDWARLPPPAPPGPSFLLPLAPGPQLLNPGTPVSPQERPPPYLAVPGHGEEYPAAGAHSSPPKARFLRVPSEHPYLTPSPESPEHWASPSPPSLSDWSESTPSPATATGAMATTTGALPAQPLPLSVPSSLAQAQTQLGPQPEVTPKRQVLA

On to `COc1ccc(O[C@H]2C=C[C@@H](c3ccccc3)O[C@@H]2COC(=O)CCC(C)=NOC[C@@H](C)[C@H](OCc2ccccc2)C(C)C)cc1`, for which the composite z-score is -0.548 in [1]; -0.694 in assay [5]; -0.261 in [7]; -0.37 in assay [8]; -1.03 in assay [9]; -0.219 in [10]. In addition, the composite z-score is -0.886 in [11]; -0.366 in assay [12]; -0.529 in assay [13]; -0.433 in assay [15]; -0.662 in assay [16]; -0.706 in [17]. The composite z-score in assay [18] is -0.629; in assay [19], -0.698; in [20], 0.553. For the same compound, the z-score in [2] was 0.122 (inactive); in assay [3] it was 0.329 (inactive); in assay [4], -1.18 (inactive); in assay [6], 0.17 (inactive); in assay [14], 0.292 (inactive).
In the case of `O=C1[C@H]2[C@H]3[C@H](O)[C@H](O)CC(=NOC[C@@H](O)COCc4ccco4)[C@H]3CC[C@H]2C(=O)N1Cc1ccc2c(c1)OCO2`, the composite z-score is 1.29 in [1]; -0.829 in assay [5]; -0.29 in assay [7]; 0.154 in [8]; -0.0875 in [9]; -0.0039 in [10]. The composite z-score was 0.285 in assay [11]; 0.534 in [12]; -1.5 in [13]; 0.11 in [15]; 1.28 in [16]; 0.986 in assay [17]. Also, the composite z-score was 0.83 in assay [18], 1.39 in assay [19] and 0.0751 in [20]. Also, the z-score in assay [2] is -0.285 (inactive); in assay [3] it was -0.279 (inactive); in [4], -1.09 (inactive); in assay [6], 0.617 (inactive); in assay [14], 0.204 (inactive).
In the case of `CN(C)c1ccc(C(O)C2C=CC3C(=O)N(c4ccccc4)C(=O)C3N2Nc2ccccc2F)cc1` (stereo not given), the composite z-score in [1] was 1.09; in assay [5], 2.21; in [7] it was -0.166; in assay [8], -0.318; in assay [9] it was 0.443; in [10], 0.0904. In addition, the composite z-score in assay [11] was 1.58; in [12], 0.407; in [13], 0.792; in [15], -0.235; in [16], 1.23; in [17], -0.675. Besides, the composite z-score is 0.206 in [18], -0.606 in assay [19] and 0.941 in assay [20]. Further, the z-score in assay [2] was 0.0194 (inactive); in assay [3], -13.6 (active); in assay [4], 1.7 (inactive); in assay [6], -0.457 (inactive); in assay [14] it was -0.947 (inactive).
For `CCOC(=O)[C@H](CC(C)C)NC(=O)CCC1CC(OC(=O)NCc2cccc3ccccc23)CC2(CCCC(COC(=O)NCCN3CCOCC3)O2)O1` (stereo not given in full), the composite z-score in assay [1] was 1.57; in assay [5] it was 2.36; in assay [7], -0.173; in [8], 0.344; in [9], 1.11; in assay [10], -0.0828. Further, the composite z-score in [11] is 0.608; in assay [12] it was -0.265; in [13], -0.668; in [15], 0.763; in assay [16] it was 1.28; in assay [17] it was 0.416. Also, the values for the composite z-score in assay [18], in assay [19] and in assay [20] were 0.707, 0.652 and 0.209, respectively. In addition, the z-score in [2] was -1.26 (inactive); in [3], 0.557 (inactive); in assay [4] it was -1.04 (inactive); in assay [6] it was -0.737 (inactive); in assay [14] it was -0.746 (inactive).
For `CC(=O)OC[C@H]1O[C@@H](ON=C(C)CCN2CCc3nc(-c4ccccc4)c(-c4ccccc4)cc3C2)[C@H](OC(C)=O)[C@@H](OC(C)=O)[C@@H]1OC(C)=O`, the composite z-score in assay [1] came out at 1.51; in [5] it was 2.27; in assay [7], 0.0754; in assay [8], 0.591; in assay [9], 1.09; in assay [10], 0.0291. Moreover, the composite z-score is 0.625 in assay [11]; -0.119 in [12]; -0.413 in [13]; 0.917 in [15]; 1.22 in assay [16]; 0.525 in [17]. For the same compound, the composite z-score in assay [18] was 0.979; in assay [19], 0.525; in assay [20], -0.0877. Also, the z-score is 0.0264 (inactive) in [2]; -1.03 (inactive) in assay [3]; -3.53 (inactive) in assay [4]; -0.395 (inactive) in [6]; 0.522 (inactive) in [14].
